Screening results from PubChem BioAssay.
LDHA inh: LDHA (human) enzyme inhibition. activity change, % (values are at about 110 or 230 µM). 0.15% of 480,000 active. purified LDHA, NADH/diaphorase-resazurin fluorescence; stronger effect = lower value. P00338; in the data active = activity change below about -30%; inconclusive = mostly about -25% to -30%;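 also: plate controls were DMSO wells for no effect and wells without enzyme for full effect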
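Human LDH5 (2 nM) was incubated with 0.06 mM NADH and 0.2 mM pyruvate for 5 min at room temperature in Tris pH 7.4. Remaining NADH was coupled through diaphorase/resazurin, and resorufin fluorescence was read at 0 and 20 min.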
D2 antagonist: D2 dopamine receptor (human) antagonism | AID 485344 | HEK293 TREx D2 cells, calcium flux, dopamine EC80 | inhibition, % at 10 µM | P14416 | 2% of 340,000 active; in the data active = inhibition above about 30%; inactive = below that, where a call was filed; also: 0% is about no effect
Target sequence (P14416 whole entry, looked up): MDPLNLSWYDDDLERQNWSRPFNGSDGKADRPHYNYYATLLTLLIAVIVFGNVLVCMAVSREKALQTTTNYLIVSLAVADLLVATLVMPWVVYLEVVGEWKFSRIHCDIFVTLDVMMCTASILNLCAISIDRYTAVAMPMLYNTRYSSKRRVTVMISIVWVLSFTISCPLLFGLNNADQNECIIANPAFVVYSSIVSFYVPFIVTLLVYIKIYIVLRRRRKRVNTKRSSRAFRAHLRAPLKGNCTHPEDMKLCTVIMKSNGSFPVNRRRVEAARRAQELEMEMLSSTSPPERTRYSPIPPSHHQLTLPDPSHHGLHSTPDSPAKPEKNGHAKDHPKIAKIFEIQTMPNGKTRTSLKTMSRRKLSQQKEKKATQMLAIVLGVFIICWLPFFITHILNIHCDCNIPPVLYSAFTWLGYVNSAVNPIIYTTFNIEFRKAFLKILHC
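Cells plated overnight at 30 C with tetracycline; no-wash calcium dye, 30–90 min RT; 10 s baseline; compound pinned; 180 s read; EC80 dopamine added; another 180 s read.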
D2 ag-1: human D2 receptor agonism in beta-arrestin assay; P14416; DiscoveRx PathHunter D2 beta-arrestin, luminescence, 90 min; 100% = 57 uM dopamine signal; activation, % (no concentration beside the values); 0.084% of 360,000 active; AID 624465; in the data active = activation above about 40%; inconclusive = between about 15% and that limit
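DiscoveRx PathHunter D2 beta-arrestin cells (2,100/well) attached overnight, then compound-stimulated 90 min at 37 C in HBSS/10 mM HEPES/0.1% Tween-20 buffer; beta-galactosidase complementation read by luminescence after 1 h at ambient temperature. Dopamine 57 uM final (EC100) as control.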
D2 PAM-1: D2 dopamine receptor (human) potentiation. 0.34% of 340,000 active. HEK293 T-REx D2, calcium flux, EC20 dopamine potentiation. potentiation, % at 10 µM;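 active = potentiation over 3 SD above the plate norm, cut at about 30% in these data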; also: 0% is about no effect
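Cells plated with tetracycline inducer and held overnight at 30 C; calcium dye loaded 30–90 min at room temperature; baseline taken, compound added and read 180 s; EC20 dopamine then added and read 180 s.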
D2 PAM-2: potentiates the human D2 dopamine receptor allosterically; potentiation, % (concentration not given with the values); 0.23% of 360,000 active; P14416; DiscoveRx D2 beta-arrestin cells, luminescence, 90 min; 100% = 57 uM dopamine signal; in the data active = potentiation above about 50%; inconclusive = mostly about 30% to 49%
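PathHunter D2 cells, attached overnight at 37 deg C, received compound in DMSO plus dopamine at EC20 (50 nM final) for 90 min at 37 deg C. Beta-arrestin recruitment was read as luminescence after 1 h with detection reagent at ambient temperature.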
D2 ag-2: agonists of human D2 dopamine receptor; P14416; HEK293 T-REx D2 cells, calcium flux agonist mode; AID 485358; 0.53% of 340,000 active; activation, % at 2 µM;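 active = activation over 3 SD above normal in the single-dose calcium agonist read, cut at about 30% in these data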; also: 0% is about no effect
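Tetracycline-induced HEK293 T-REx cells with force-coupled D2 receptor, plated overnight at 30 C, loaded with no-wash calcium dye. After a 10 s baseline, compound was pin-added and calcium flux read kinetically for 180 s; calcium rises flagged agonists.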
* hit, by the source's call. The list is not random: actives were taken first. Their share in the collection is about 2.1%.

How did O=C1c2cccc3c([N+](=O)[O-])ccc(c23)C(=O)N1c1ccccn1 do in these assays?
LDHA inh: 17.3; D2 antagonist: 17.0; D2 ag-1: inconclusive; D2 PAM-1: 11.5; D2 PAM-2: inconclusive; D2 ag-2: 0.5

What do the screens show for `CCOC(=O)c1cc2sccc2n1CC(=O)N1CCc2ccccc21`?
LDHA inh: -5.0; D2 antagonist: 0.2; D2 ag-1: -1.2; D2 PAM-1: 34.1*; D2 PAM-2: -6.1; D2 ag-2: -0.4

What do the screens show for `CCCCNC(=O)[C@@](CC)(ONc1ccccc1C(F)(F)F)c1cccc2ccccc12`?
LDHA inh: 2.3; D2 antagonist: 6.2; D2 ag-1: -4.9; D2 PAM-1: -1.5; D2 PAM-2: -13.6; D2 ag-2: 0.4

What do the screens show for `COc1ccc(Cl)cc1NC(=O)CSc1nnc(CN2CCOCC2)n1-c1ccc(Cl)cc1`?
LDHA inh: -4.5; D2 antagonist: 75.9*; D2 ag-1: -1.9; D2 PAM-1: -24.0; D2 PAM-2: -23.8; D2 ag-2: 0.8

How did N#CC1=C(SCC(=O)NC23CC4CC(CC(C4)C2)C3)NC(=O)C(C#N)C12CCCCC2 (stereo not given) do in these assays?
LDHA inh: -7.6; D2 antagonist: -38.6; D2 ag-1: 2.2; D2 PAM-1: 93.9*; D2 PAM-2: 8.0; D2 ag-2: 0.5

How did CCN(CC)S(=O)(=O)c1cc(NC(=O)c2cc([N+](=O)[O-])ccc2N2CCOCC2)ccc1C do in these assays?
LDHA inh: 0.0; D2 antagonist: 37.3*; D2 ag-1: -4.5; D2 PAM-1: -4.4; D2 PAM-2: -35.8; D2 ag-2: 0.0

Results for O=C(NCc1ccccc1)C(=O)NCC(c1ccco1)N1CCN(c2ccccc2F)CC1 (stereo not given) ?
LDHA inh: -2.5; D2 antagonist: -5.5; D2 ag-1: -4.5; D2 PAM-1: -4.5; D2 PAM-2: -1.9; D2 ag-2: 11.0

How did COc1ccc(CCN(C)CCCC(C#N)(c2cc(OC)c(OC)c(OC)c2)C(C)C)cc1OC (stereo not given) do in these assays?
LDHA inh: -6.4; D2 antagonist: 45.3*; D2 ag-1: -2.6; D2 PAM-1: -26.0; D2 PAM-2: -25.3; D2 ag-2: -2.1

How did COc1ccc([N+](=O)[O-])cc1NC(=S)NC(C)=O do in these assays?
LDHA inh: 0.5; D2 antagonist: 6.0; D2 ag-1: 0.7; D2 PAM-1: 1.6; D2 PAM-2: -8.5; D2 ag-2: 0.7

What do the screens show for `CC(=O)Nc1ccc(N=Cc2c(O)c(C(=O)Nc3ccccc3)cc3ccccc23)cc1`?
LDHA inh: 3.0; D2 antagonist: 18.8; D2 ag-1: 9.1; D2 PAM-1: -18.6; D2 PAM-2: 0.8; D2 ag-2: 64.8*

What do the screens show for `CCCn1c(=O)c2ccc(C(=O)NCC(C)C)cc2n2c(SCc3ccc(F)cc3)nnc12`?
LDHA inh: -34.2*

What do the screens show for `COc1ccc(Cc2nc(-c3ccccn3)no2)cc1`?
LDHA inh: -8.9; D2 antagonist: 34.2*; D2 ag-1: -1.7; D2 PAM-1: 5.2; D2 PAM-2: -0.7; D2 ag-2: 0.5

How did Cc1cccc(C(=O)NCCc2csc(C)n2)c1 do in these assays?
LDHA inh: 0.3; D2 antagonist: 22.7; D2 ag-1: -2.8; D2 PAM-1: -0.8; D2 PAM-2: -0.4; D2 ag-2: 0.4

What do the screens show for `C/C(CC(=O)N1CCN(C=O)CC1)=N\NC(=O)c1cc2ccccc2cc1O`?
LDHA inh: 28.1; D2 antagonist: 7.2; D2 ag-1: -5.6; D2 PAM-1: -10.1; D2 PAM-2: 51.0*; D2 ag-2: 0.1

Results for CC(SC1=Nc2ccccc2C2CC=NN12)C(=O)NC1(C#N)CCCCC1 (stereo not given) ?
LDHA inh: -1.7; D2 antagonist: 5.3; D2 ag-1: -8.5; D2 PAM-1: -28.9; D2 PAM-2: -27.4; D2 ag-2: 44.2*

What do the screens show for `CC(C)C[C@H]1C(=O)N2CCC[C@H]2[C@]2(O)O[C@](NC(=O)C3C=C4c5cccc6[nH]c(Br)c(c56)C[C@H]4N(C)C3)(C(C)C)C(=O)N12` (stereo not given in full)?
LDHA inh: 2.8; D2 ag-1: 52.2*; D2 PAM-2: inconclusive

Results for Cc1ccccc1NCC(=O)N1CCN(S(=O)(=O)c2ccc3ccccc3c2)CC1 ?
LDHA inh: 11.9

What do the screens show for `Cc1ccc(SCC(=O)OCC(=O)N(C)CC(=O)Nc2ccc(F)cc2)cc1C`?
LDHA inh: 2.8; D2 antagonist: 38.3*; D2 ag-1: 0.4; D2 PAM-1: 6.4; D2 PAM-2: 9.5; D2 ag-2: 12.0

How did O=C(Nc1cccc(F)c1)c1cccnc1NCc1ccccc1 do in these assays?
LDHA inh: 4.9

Results for O=C(Nc1ccc2oc(-c3cccc(Cl)c3)nc2c1)c1ccccc1 ?
LDHA inh: 1.5

What do the screens show for `CC1(C)CC(NC(=S)Nc2ccc(SC(F)F)cc2)CC(C)(C)N1`?
LDHA inh: 2.6

Results for Cc1cc(C(=O)OCC(=O)NC2CCCCCCC2)c2ccccc2n1 ?
LDHA inh: -5.7

How did CCOc1ccccc1NC(=O)CSc1nnnn1-c1ccccc1 do in these assays?
LDHA inh: 1.8; D2 antagonist: 31.1*; D2 ag-1: 0.4; D2 PAM-1: -1.7; D2 PAM-2: -6.7; D2 ag-2: 1.7

What do the screens show for `OC1CCN(Cc2ccc(OCc3ccccc3)cc2)CC1`?
LDHA inh: -8.9; D2 antagonist: 4.9; D2 ag-1: 5.0; D2 PAM-1: -8.3; D2 PAM-2: -17.7; D2 ag-2: -0.9

How did O=c1oc2cc(OCc3nn[nH]n3)ccc2cc1-c1ccc2ccccc2c1 do in these assays?
LDHA inh: 0.7

How did COc1ccc(C(=O)NC2CCN(S(=O)(=O)c3ccccc3F)CC2)cc1 do in these assays?
LDHA inh: -7.5; D2 antagonist: 32.6*; D2 ag-1: -4.9; D2 PAM-1: 9.1; D2 PAM-2: -4.6; D2 ag-2: -0.1

How did COc1ccc(CCN2C(=O)CC(N3CCN(S(=O)(=O)c4ccccc4)CC3)C2=O)cc1 (stereo not given) do in these assays?
LDHA inh: 0.3; D2 antagonist: 8.2; D2 ag-1: 0.2; D2 PAM-1: 30.9*; D2 PAM-2: -26.5; D2 ag-2: -0.2

Results for Cc1ccc(-c2nc(C(=O)NCC3CCCO3)cc3c2[nH]c2ccccc23)cc1 (stereo not given) ?
LDHA inh: -0.4; D2 antagonist: 6.1; D2 ag-1: 9.6; D2 PAM-1: -0.9; D2 PAM-2: -21.1; D2 ag-2: 1.0

Results for NC1=NC2(CCCC2)n2c(nc3ccccc32)N1 ?
LDHA inh: 4.3; D2 antagonist: 2.2; D2 ag-1: -3.4; D2 PAM-1: 1.3; D2 PAM-2: -8.8; D2 ag-2: -0.2

Results for CCOC(=O)C1CCCN(C(=O)c2cc3c(=O)n4ccccc4nc3s2)C1 (stereo not given) ?
LDHA inh: 0.2; D2 antagonist: 1.8; D2 ag-1: -5.5; D2 PAM-1: 44.2*; D2 PAM-2: -30.2; D2 ag-2: 1.2

What do the screens show for `Cc1ccc(-c2cc(C(F)F)nc(NCc3cccnc3)n2)cc1`?
LDHA inh: -12.8; D2 antagonist: 1.4; D2 ag-1: -2.1; D2 PAM-1: 42.0*; D2 PAM-2: -22.9; D2 ag-2: 0.7
